PubChem BioAssay AID1014 (NMMLSC, 2008)
Calls of active or inactive are those of the source. Rule as the data show it: active = inhibition of mean fluorescence above about 33%; inactive = the rest.

Assay: quorum sensing inhibitors in bacterial reporter, SAR follow-up, flow cytometry, SAR analogs (AID 1014);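 also: Staphylococcus aureus RN6390 with RNAIII-GFP reporter stimulated by AIP; bacteria incubated with compound for 3 hours at 37 °C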
Details: at 20 µM, stronger effect = higher value; inhibition of percent positive cells: flow cytometry fluorescence, measured here: percent reporter-positive cells

| Structure (SMILES) | inhibition of mean fluorescence | inhibition of percent positive cells [%] |
| --- | --- | --- |
| CCOC(=O)c1cnc2ccc(OC)cc2c1Nc1ccccc1C(=O)O | -23.9% (inactive) | -1.3 |
| CCOc1ccc(Nc2nc3c(S(=O)(=O)c4ccc(Br)cc4)nnn3c3ccccc23)cc1 | -22.8% (inactive) | -0.3 |
| O=C(NCC(c1cccnc1)N1CCN(c2ccccc2)CC1)c1ccccc1F (stereo not drawn) | -31.8% (inactive) | -1.7 |
| O=C(Nc1ccc2c(c1)OCO2)C(c1ccccc1)N1CCC(Cc2ccccc2)CC1 (stereo not drawn) | 63% (active) | 4.2 |
| O=C(O)c1ccccc1Nc1cccc2c1C(=O)c1ccccc1C2=O | 58.7% (active) | 10 |
| CCN1CCN(C(C(=O)NC2CCCC2)c2cc3c(cc2[N+](=O)[O-])OCO3)CC1 (stereo not drawn) | -8.6% (inactive) | -0.6 |
| CCN1CCN(C(CNC(=O)c2ccc(F)cc2)c2cccnc2)CC1 (stereo not drawn) | -8.8% (inactive) | -0.6 |
| CC(C)c1ccc(NC(=O)C(c2cc3c(cc2[N+](=O)[O-])OCO3)N2CCCCC2)cc1 (stereo not drawn) | 29% (inactive) | -0.2 |
| COc1c(F)c(F)c(C(=O)O)c(Nc2ccc(C)cc2)c1F | 9.1% (inactive) | -1.6 |
| CC1CCCN(C(C(=O)Nc2ccc(C(C)C)cc2)c2cc3c(cc2[N+](=O)[O-])OCO3)C1 (stereo not drawn) | 14.1% (inactive) | -0.2 |
| N#Cc1c(NC(=O)COC(=O)CN2C(=O)c3ccccc3C2=O)sc2c1CCCC2 | -2.3% (inactive) | -0.2 |
| O=C(NCC(c1cccnc1)N1CCN(c2ccc(F)cc2)CC1)C1CC1 (stereo not drawn) | -43% (inactive) | 0.1 |
| CCOC(=O)c1oc2cccc(O)c2c1C | 0.4% (inactive) | -0.8 |
| COc1ccc(Nc2nc3c(S(=O)(=O)c4ccc(Cl)cc4)nnn3c3ccccc23)cc1 | -19.3% (inactive) | -0.9 |
| O=C(NCC(c1cccnc1)N1CCN(c2ccc(F)cc2)CC1)c1cccs1 (stereo not drawn) | 20.1% (inactive) | -0.3 |
| CC(C)c1ccc(NC(=O)C(c2ccc3c(c2)OCO3)N2CCC3(CC2)OCCO3)cc1 (stereo not drawn) | 15.2% (inactive) | -0.8 |
| O=C(CN1CC(=O)Oc2ccccc21)Nc1ccc2c(c1)OCO2 | -25.8% (inactive) | -0.2 |
| COc1ccc(N2CCN(C(CNC(=O)c3ccccc3F)c3cccnc3)CC2)cc1 (stereo not drawn) | -65.6% (inactive) | -1.1 |
| COc1ccc(N2CCN(C(CNC(=O)c3ccc(F)cc3)c3cccnc3)CC2)cc1 (stereo not drawn) | -63.3% (inactive) | -1.5 |
| CC(C)c1ccc(NC(=O)C(c2ccc3c(c2)OCO3)N2CCOCC2)cc1 (stereo not drawn) | 2.7% (inactive) | -0.1 |

| Structure (SMILES) | inhibition of mean fluorescence | inhibition of percent positive cells [%] |
| --- | --- | --- |
| CC1CCc2nn(CC(=O)Nc3ccc4c(c3)OCCO4)cc2C1 (stereo not drawn) | 4.5% (inactive) | 0 |
| CCc1ccc(S(=O)(=O)c2nnn3c2nc(Nc2ccc(Oc4ccccc4)cc2)c2cc(Cl)ccc23)cc1 | -16.6% (inactive) | -0.1 |
| O=C(NCC(c1cccnc1)N1CCN(c2ccccc2F)CC1)C1CCCCC1 (stereo not drawn) | -12.9% (inactive) | -0.1 |
| Cc1cccc(Nc2c(F)c(F)c(F)c(F)c2C(=O)O)c1 | -16.8% (inactive) | -0.2 |
| O=C(O)c1ccccc1Nc1ccccc1C(=O)O | 5.8% (inactive) | -0.5 |
| N#Cc1c(NC(=O)c2cc3ccccc3c(=O)o2)sc2c1CCCCCC2 | -18.3% (inactive) | 0.2 |
| O=C(NCC(c1cccnc1)N1CCc2ccccc21)c1ccc(F)c(F)c1 (stereo not drawn) | 19.9% (inactive) | -0.3 |
| Cc1ccc(S(=O)(=O)c2nnn3c2nc(Nc2cccc(C)c2)c2ccccc23)cc1 | 5.4% (inactive) | 1.5 |
| CCc1c(C(=O)c2ccc(C)cc2)oc2ccc3c(C)cc(=O)oc3c12 | 10.8% (inactive) | -0.1 |
| COc1ccc(S(=O)(=O)c2nnn3c2nc(Nc2cccc(C)c2)c2ccccc23)cc1 | -7.2% (inactive) | 0.1 |
| COc1c(F)c(F)c(C(=O)O)c(Nc2cc(C)cc(C)c2)c1F | -29.1% (inactive) | -2 |
| O=C(O)c1ccccc1Nc1nc(N2CCCC2)nc(N2CCCC2)n1 | 10.8% (inactive) | -0.3 |
| Cc1ccc(Nc2nc3c(S(=O)(=O)c4ccc(C)cc4)nnn3c3ccccc23)cc1 | -16% (inactive) | 0.9 |
| Cc1c(Nc2c(C(=O)O)cc([N+](=O)[O-])cc2[N+](=O)[O-])c(=O)n(-c2ccccc2)n1C | -3.7% (inactive) | -0.4 |
| CCOC(=O)c1c(-c2ccccc2)oc2ccc(O)cc12 | 13.3% (inactive) | -0.9 |
| O=C(NCC(c1cccnc1)N1CCN(c2ccc(F)cc2)CC1)c1cccc(Cl)c1 (stereo not drawn) | -11.7% (inactive) | -0.1 |
| COc1ccc(C(=O)NCC(c2cccnc2)N2CCN(c3ccccc3F)CC2)cc1 (stereo not drawn) | -7.6% (inactive) | -0.9 |
| CC1CCN(C(=O)Cn2cc(SCC(=O)Nc3ccc4c(c3)OCO4)c3ccccc32)CC1 | -4.6% (inactive) | -0.2 |
| CC(=O)c1c(C)oc2c1cc(O)c1ccccc12 | 9.1% (inactive) | -0.2 |
